The full ranking holds about 110,000 compounds; the median of “z-score” is about -0.1, and the highest 2% start at about 2. The full list was thinned out, with the highest values kept by preference. Active and inactive are the calls of the source.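 Rule for the calls: active = z-score in the third read window above 3 or below -3; inactive = the rest.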
What follows are molecules tested against Metabotropic glutamate receptor 8 (Rattus norvegicus) (UniProt P70579) (assay: rat mGluR8 modulators via GIRK flux, primary screen, cell-based, thallium flux, HTS (AID 488969)). Conditions: HEK293 rat mGluR8, GIRK (G protein-gated inwardly rectifying potassium channel) thallium flux, FluoZin2; at 10 µM; stronger effect = higher value; submaximal glutamate (EC20) added with thallium.
Metabotropic glutamate receptor 8 (Rattus norvegicus), sequence (P70579 whole entry, looked up): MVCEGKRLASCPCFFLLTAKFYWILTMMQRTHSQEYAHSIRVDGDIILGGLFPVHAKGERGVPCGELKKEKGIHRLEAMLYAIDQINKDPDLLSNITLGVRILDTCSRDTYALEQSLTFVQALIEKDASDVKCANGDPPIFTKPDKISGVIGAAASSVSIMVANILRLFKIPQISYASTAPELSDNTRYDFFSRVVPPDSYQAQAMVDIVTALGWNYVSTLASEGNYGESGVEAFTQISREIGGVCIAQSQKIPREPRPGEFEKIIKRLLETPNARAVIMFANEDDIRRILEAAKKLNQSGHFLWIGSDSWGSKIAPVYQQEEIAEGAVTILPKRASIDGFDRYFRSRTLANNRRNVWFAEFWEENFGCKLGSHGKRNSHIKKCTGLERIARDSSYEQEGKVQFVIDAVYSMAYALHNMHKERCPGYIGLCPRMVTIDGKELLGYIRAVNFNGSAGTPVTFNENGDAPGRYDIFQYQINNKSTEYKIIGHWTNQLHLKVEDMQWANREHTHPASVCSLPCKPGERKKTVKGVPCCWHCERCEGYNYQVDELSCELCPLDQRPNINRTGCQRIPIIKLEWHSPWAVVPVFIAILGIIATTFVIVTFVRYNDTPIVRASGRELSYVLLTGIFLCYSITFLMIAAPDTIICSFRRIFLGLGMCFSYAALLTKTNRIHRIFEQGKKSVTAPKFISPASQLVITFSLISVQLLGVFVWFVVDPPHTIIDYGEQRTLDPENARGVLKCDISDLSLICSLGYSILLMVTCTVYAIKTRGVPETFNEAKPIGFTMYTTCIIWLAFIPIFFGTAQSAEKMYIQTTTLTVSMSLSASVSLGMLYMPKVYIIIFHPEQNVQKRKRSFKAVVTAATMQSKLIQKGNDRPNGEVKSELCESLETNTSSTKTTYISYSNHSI

Structure (SMILES) | z-score
CC(=O)c1nc(N2C(=O)CC(Cc3ccc(C)cc3)C2=O)sc1C (stereo not drawn) | -0.714
CCc1cc(C(=O)NNC(=S)NCc2ccccc2)cs1 | 0.0336
O=C(Nc1ccccc1)N1CCc2ccccc21 | -0.39
COC(=O)c1sccc1NC(=O)Cc1ccc(Br)cc1 | -0.0914
CCN(CC)C(=O)c1cc2cc(Br)ccc2oc1=O | 0.312
Cc1cc(C(=O)N/N=C2\CCCC(C)C2)n[nH]1 (stereo not drawn) | -0.208
COCCNCCOc1ccccc1-c1ccccc1 | 3.67 (active)
O=C(N1CCN(c2ccccc2)CC1)C12CC3CC(CC(C3)C1)C2 | -0.202
COc1c(Cl)cc(Cl)cc1C(=O)Nc1ccc(NC(=O)c2cccs2)cc1 | 0.021
Cc1cccc(NC(=O)CN(C)S(=O)(=O)c2cnc[nH]2)c1 | 1.6
CCCCNC(=S)N(C)/N=C/c1ccc(OCC(=O)Nc2c(C)cc(C)cc2C)c(OC)c1 | 0.00502
CCOC(=O)c1ccc(NC(=O)CCNC(=O)c2ccc([N+](=O)[O-])cc2)cc1 | -0.327
CCC(C)c1ccc(O)c(NC(=O)c2ncn[nH]2)c1 (stereo not drawn) | -0.374
O=C1NC(=S)SC1=C1CCCC1 | 1.36
CC(c1ccco1)N(C(=O)c1ccccc1NS(=O)(=O)c1ccc(Cl)c([N+](=O)[O-])c1)c1ccccn1 (stereo not drawn) | 0.843
CN(C)CCCNCCNC(=O)/C=N\O | -0.494
O=S(=O)(c1ccc(Nc2ccc3c(c2)OCO3)nc1)N1CCOCC1 | 2.28
CCc1ccc(/C=c2\s/c(=C\C(=O)C(C)(C)C)[nH]c2=O)cc1 | 7.24 (active)
COc1ccc(S(=O)(=O)N2CCC(c3cc(-c4cccc5ccccc45)n[nH]3)CC2)cc1 | 2.15
CCOC(=O)CSc1nc(-c2ccc3c(c2)OCO3)ccc1C#N | -0.00752
O=C(NCCN1CCOCC1)c1cc(Sc2ccccc2Cl)nc2ccccc12 | -1.39
O=S(=O)(c1ccccc1)n1c(C(O)c2ccccn2)cc2ccccc21 (stereo not drawn) | 0.524
CCOC(=O)c1c(C=O)c(C)n(Cc2ccc(Cl)cc2)c1C | 0.0766

Structure (SMILES) | z-score
CCc1ccc(-n2cc(-c3ccc([N+](=O)[O-])cc3)[nH]c2=S)cc1 | 0.69
Cc1ccc(OCC(=O)NC(=S)Nc2cccc(C)n2)cc1 | 1.99
Cc1ccccc1NC(=S)NC(=O)c1cncc(Br)c1 | 6.92 (active)
OC(CCN1CCOCC1)(c1ccc(Cl)cc1)C1CCCCC1 (stereo not drawn) | -0.807
COC(=O)CC1COc2ccccc2N1C(=O)c1ccc(C(C)(C)C)cc1 (stereo not drawn) | -0.191
CCNC(=S)NNC(=O)c1cccn(Cc2ccc(Cl)cc2Cl)c1=O | -0.0504
CCOCC(=O)Nc1cc([N+](=O)[O-])ccc1C | -0.688
COc1ccc2c(=O)c3c(=O)n(Cc4ccco4)c(-c4ccco4)nc3oc2c1 | -0.397
Cc1cc(NC(=O)CSc2nc(CC(C)(C)C)nc3c2c(=O)n(C)c(=O)n3C)no1 | -0.0135
C=CCN(CC=C)C(=S)NC(=O)c1ccc(C)c(Br)c1 | 15.3 (active)
O=C(NN=C1c2ccccc2-c2ccccc21)c1ccccn1 | 0.564
COCc1cc(=O)[nH]c(Nc2nc(C)c3ccccc3n2)n1 | -0.43
Cc1c(Cl)cccc1NC(=S)/C(=C(\[O-])c1ccc(Cl)s1)[n+]1ccccc1 | 2.24
Cc1ccccc1NC(=O)NCC1CCCO1 (stereo not drawn) | 0.73
Cc1ccc(C(C(=O)NCC2CCCO2)N(Cc2ccccc2F)C(=O)Cn2nnc(-c3cccs3)n2)cc1 (stereo not drawn) | -0.157
C=CCn1c(=S)[nH]c2ccc(Br)cc2c1=O | 15 (active)
CC(=O)c1c(C)[nH]c(C(=O)CSc2nnc(-c3ccccc3)o2)c1C | -0.229
CCC1CCCCN1S(=O)(=O)c1ccc(C(=O)Nc2nnc(-c3ccccc3Cl)o2)cc1 (stereo not drawn) | 1.12
CN1CCN(S(=O)(=O)c2ccc(NC(=S)NC(=O)c3ccccc3)cc2)CC1 | 0.103
O=C(Nc1ccc(F)cc1)N1CCN(c2ccc3nnc(-c4ccc(F)cc4)n3n2)CC1 | -1.17
CCOC(=O)CSc1nc(C)c2cc(OC)ccc2n1 | 6.89 (active)
O=C(COC(=O)c1ccc(-c2nnc(-c3ccccc3)o2)cc1)c1ccccc1 | -0.145
COc1ccc(/C=C2\C(=O)NC(=S)N2C(=O)c2ccc(F)cc2)cc1 | 3.14 (active)

Structure (SMILES) | z-score
CC1CCCC(C)N1C(=O)CSc1nnc(COc2ccccc2)n1-c1ccccc1 (stereo not drawn) | -0.853
CC12CCC(C(=O)N(Cc3ccccc3)Cc3ccccc3)(OC1=O)C2(C)C (stereo not drawn) | -0.0292
CC(C)CC(=O)Nc1ccc(C(=O)NNC(=O)C(c2ccccc2)c2ccccc2)cc1 | -0.258
CCOC(=O)c1c(C)n(C)c2ccc(O)c(CN3CCN(C)CC3)c12 | 0.0797
O=C(CSc1nc2c(sc3ccccc32)c(=O)n1Cc1ccccc1)NCC1CCCO1 (stereo not drawn) | 0.199
COc1ccc2cc(C(=O)Nc3ccc(F)cc3)sc(=O)c2c1OC | 0.534
CC(=O)Nc1ccc(OCC(O)CN2C(C)CCCC2C)cc1 (stereo not drawn) | -0.417
CCCn1nc(C(=O)NCCN2CCOCC2)c2ccccc2c1=O | 0.608
COc1ccc(Cn2c(O)c(C=Nc3ccc(OC)cc3)c3ccccc3c2=O)cc1 | -0.178
CCCCCNc1nc(-c2ccccc2)cs1 | 3.86 (active)
C=CCNC(=O)NC(=O)CSc1nc2cc([N+](=O)[O-])ccc2n1-c1cccc(C(F)(F)F)c1 | 2.75
C=CCSc1nnc(NC(=O)CSc2ccccn2)s1 | -0.421
COc1cccc(NC(=O)Nc2cccs2)c1 | 1.67
CCc1ccc(/C=N/NC(=O)C(=O)NCCCN2CCOCC2)cc1 | -0.174
CCN1CCCC1CNC(=O)C(=O)Nc1ccc(OC)cc1 (stereo not drawn) | 0.521
O=C(NCC1CCCO1)c1sc2ccccc2c1Cl (stereo not drawn) | -0.467
S=c1[nH]nc(-c2cccnc2)n1C1CCCCC1 | 0.738
c1ccc(COc2ccc(OCCCCN3CCCC3)cc2)cc1 | 0.565
Cc1cccc(NC(=S)NC(=O)c2cc(-c3ccccc3)nc3ccccc23)c1 | 5.14 (active)
Nc1c(C(O)(C(F)(F)F)C(F)(F)F)cc(C(O)(C(F)(F)F)C(F)(F)F)c2ccccc12 | 0.066
CCN(CC)S(=O)(=O)c1ccc(NC(=O)c2ccc(NS(C)(=O)=O)cc2)cc1 | 1.67
COc1ccc(NC(=O)c2cccnc2SC)cc1S(=O)(=O)N1CCCCC1 | -0.467
COc1ccccc1C(=O)Nc1ccc2c(c1)OCO2 | 0.246

Structure (SMILES) | z-score
O=[N+]([O-])c1cc(F)c(N2CCCCC2)cc1N1CCOCC1 | -0.193
CSc1nnc(CSc2cc(C)nc(N(C)C)n2)o1 | -0.325
CC1CC(C)CN(CCOCCSc2ccccc2)C1 (stereo not drawn) | 0.729
COc1cc(N2C(=O)c3ccccc3C2=O)c(Cl)cc1C(=O)OCC(=O)NCc1ccco1 | 0.165
OC(CNC1CCCC1)COc1c(F)cc(Br)cc1F (stereo not drawn) | 0.142
Cc1csc(NC(=O)C2CCCC2)n1 | 0.0786
CCCC1S/C(=N/N=C/c2ccc(C)cc2)N(Cc2ccc(OC)cc2)C1=O (stereo not drawn) | 0.151
O=[N+]([O-])c1ccc(NC(=S)NCCc2ccccc2)cc1 | 2.91
CN1/C(=C\C(=S)NC(=O)c2ccccc2Cl)C(C)(C)c2ccccc21 | 0.0507
CCC(=O)Nc1nnc(-c2ccco2)o1 | 2.14
Cc1cc(C)c2c(N)c(C(=O)c3cccc(Cl)c3)sc2n1 | -0.231
O=C1c2ccccc2-c2cccc(NS(=O)(=O)c3ccc(C(F)(F)F)cc3)c21 | 2.66
COCCn1c(SCC(=O)NCc2ccco2)nc2cccnc21 | 0.0661
C=CCn1c(CCNC(=O)c2cccs2)nnc1SCC(=O)c1ccc(Cl)cc1 | -0.334
COc1ccc(S(=O)(=O)Cc2ccc(C(=O)NCc3cccnc3)o2)cc1 | -0.0868
CC(C)CCn1cnc2c(NCc3ccccc3)ncnc21 | 2.07
O=C(NNC(=S)Nc1cccc(C(F)(F)F)c1)c1cccc(Cl)c1 | 2.97
CSc1nc(N(C)C)nc(N2CC(=O)N(CCNS(=O)(=O)c3ccc(C)cc3)C2=N)n1 | -0.172
COC(=O)c1ccc(COC(=O)c2ccc(CS(=O)(=O)c3ccc(C)cc3)cc2)cc1 | -0.331
COc1cccc(N(CC(=O)N/N=C(\C)c2cccs2)S(C)(=O)=O)c1 | -0.154
CN(C)C(=O)COc1ccc2cc(-c3ccccc3)c(=O)oc2c1 | 2.32
CCCCN=Cc1sc2ccc(OCC)cc2c1O | -0.188
CCn1c(SCC(=O)NCCc2ccc(Cl)cc2)nnc1-c1cccs1 | -0.84

Structure (SMILES) | z-score
O=C(Nc1nnc(-c2cccs2)o1)c1cccc(Oc2ccccc2)c1 | 14 (active)
CCCc1cc(C(=O)Nc2sc3c(c2C#N)CCC3)no1 | 2.21
O=S(=O)(NCc1csc(-c2cccnc2)n1)c1ccc(Cl)s1 | 0.124
Cc1ccc(OCC(O)Cn2c3ccccc3c3ccccc32)cc1 (stereo not drawn) | -0.222
CC(=O)c1c(N2CCN(C)CC2)[nH]c(-c2ccccc2)nc1=S | 0.167
O=C(NC(=S)Nc1ccccc1N1CCOCC1)c1ccc(-c2cc(Cl)ccc2Cl)o1 | 0.0698
CNC(=O)CCCc1nc(-c2ccccc2Cl)no1 | 0.0193
CCOc1ccc(N(CC(=O)NCC2CCCO2)C(=O)CCC(=O)Nc2ccccn2)cc1 (stereo not drawn) | -1.08
COc1ccccc1N1C(=O)C2ON(c3ccccc3)C(c3ccc(N(C)C)cc3)C2C1=O (stereo not drawn) | 0.0686
O=C(c1cc2nc(-c3ccco3)cc(C(F)(F)F)n2n1)N1CCN(Cc2ccccc2)CC1 | -0.1
CC(Oc1ccccc1)C(=O)NC1CCN(Cc2ccccc2)CC1 (stereo not drawn) | -2.68
COc1ccc2nc(/N=C/c3c(C)[nH]n(-c4ccc(C)cc4)c3=O)sc2c1 | 9.39 (active)
Fc1ccc(CNC(=S)Nc2cccc(Cl)c2)cc1 | 5.18 (active)
CN(Cc1ccccc1)c1nc2c(c(=O)[nH]c(=O)n2C)n1CCSc1ncccn1 | 0.672
CC(=O)N1CCN(S(=O)(=O)c2ccc(S(=O)(=O)NCC(C)C)cc2)CC1 | -0.0339
CCn1c(-c2cc(-c3ccccc3OC)nc3ccccc23)n[nH]c1=S | 0.152
COc1ccc(C2C3=C(CC(C)(C)CC3=O)Oc3ncn(CCO)c(=N)c32)cc1OC (stereo not drawn) | 0.234
O=C(NOC(=O)c1ccccc1Cl)c1cccs1 | -0.383
CC1CCN(c2ccccc2NC(=S)NC(=O)c2ccc(-c3cccc([N+](=O)[O-])c3)o2)CC1 | 0.191
Cc1cc(S(=O)(=O)N2CCN(c3ccc(F)cc3)CC2)c(C)s1 | -0.128
COc1ccc([N+](=O)[O-])cc1NC(=O)C(C)Sc1ccc(C)cc1 (stereo not drawn) | -0.545

Source: PubChem BioAssay AID488969 (Vanderbilt High Throughput Screening Facility, 2010)
